# Experimental data taken from the supplement of paper PMC8728848.
# Many of the other results were omitted from the sample, so the strongest signals are more common in it than they were.
# Tests used:
# Assay in all cases: glycan array binding signal (z-score within array); higher = stronger binding
# Conditions in all cases: glycan notation: IUPAC condensed, linker removed
# [1] = target: Fuc(a1-2)Gal
# How it was run: (§1)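 Glycan array data were curated from 3228 arrays in the Consortium for Functional Glycomics database and kept only where the protein sequence was available. Glycan names were converted to IUPAC-condensed notation, and columns mapping to the same glycan were averaged. The binding signal is a within-array Z-score, averaged across arrays of the same protein sequence at different concentrations or buffers and across linkers. Negative Z-scores can be read as non-binding.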
# [2] = target: Fuc(a1-2)Gal(b1-3)GlcNAc
# How it was run: as §1
# [3] = target: Fuc(a1-2)Gal(b1-3)GlcNAc(b1-2)Man(a1-3)[Fuc(a1-2)Gal(b1-3)GlcNAc(b1-2)Man(a1-6)]Man(b1-4)GlcNAc(b1-4)GlcNAc
# How it was run: as §1
# [4] = target: Fuc(a1-2)Gal(b1-3)GlcNAc(b1-2)Man(a1-3)[Fuc(a1-2)Gal(b1-3)GlcNAc(b1-2)Man(a1-6)]Man(b1-4)GlcNAc(b1-4)[Fuc(a1-6)]GlcNAc
# How it was run: as §1
# [5] = target: Fuc(a1-2)Gal(b1-3)GlcNAc(b1-3)GalNAc
# How it was run: as §1
# [6] = target: Fuc(a1-2)Gal(b1-3)[Fuc(a1-4)]GlcNAc(b1-2)Man(a1-3)[Fuc(a1-2)Gal(b1-3)[Fuc(a1-4)]GlcNAc(b1-2)Man(a1-6)]Man(b1-4)GlcNAc(b1-4)[Fuc(a1-6)]GlcNAc(b1-4)[Fuc(a1-6)]GlcNAc
# How it was run: as §1
# [7] = target: Fuc(a1-2)Gal(b1-4)GlcNAc
# How it was run: as §1
# [8] = target: Fuc(a1-2)Gal(b1-4)[Fuc(a1-3)]GlcNAc(b1-2)Man(a1-3)[Fuc(a1-2)Gal(b1-4)[Fuc(a1-3)]GlcNAc(b1-2)Man(a1-6)]Man(b1-4)GlcNAc(b1-4)[Fuc(a1-6)]GlcNAc
# How it was run: as §1
# [9] = target: Fuc(a1-2)Gal6S(b1-4)Glc
# How it was run: as §1
# [10] = target: Fuc(a1-2)[Gal(a1-3)]Gal(b1-3)GlcNAc(b1-3)GalNAc
# How it was run: as §1
# [11] = target: Fuc(a1-2)[Gal(a1-4)]Gal(b1-4)GlcNAc
# How it was run: as §1
# [12] = target: Fuc(a1-3)[Gal(b1-4)]GlcNAc(b1-2)Man
# How it was run: as §1
# [13] = target: Fuc(a1-3)[Gal(b1-4)]GlcNAc(b1-2)Man(a1-3)[Fuc(a1-3)[Gal(b1-4)]GlcNAc(b1-2)Man(a1-6)]Man(b1-4)GlcNAc(b1-4)GlcNAc
# How it was run: as §1
# [14] = target: Fuc(a1-3)[Gal(b1-4)]GlcNAc(b1-6)GalNAc
# How it was run: as §1
# [15] = target: Gal(a1-3)Gal(b1-3)GlcNAc(b1-2)Man
# How it was run: as §1
# [16] = target: Gal(a1-3)Gal(b1-4)GlcNAc(b1-6)GalNAc
# How it was run: as §1
# [17] = target: Gal(a1-3)[Gal(a1-4)]Gal(b1-4)GlcNAc
# How it was run: as §1
# [18] = target: Gal(a1-4)Gal(b1-4)GlcNAc
# How it was run: as §1
# [19] = target: Gal(b1-2)Gal
# How it was run: as §1
# [20] = target: Gal(b1-4)GlcNAc
# How it was run: as §1
# [21] = target: Gal(b1-4)GlcNAc(b1-3)Gal(b1-4)Glc
# How it was run: as §1
# [22] = target: Gal(b1-4)GlcNAc(b1-3)Gal(b1-4)GlcNAc(b1-2)Man(a1-3)[Gal(b1-4)GlcNAc(b1-3)Gal(b1-4)GlcNAc(b1-2)Man(a1-6)]Man(b1-4)GlcNAc(b1-4)GlcNAc
# How it was run: as §1
# [23] = target: GalNAc(b1-3)Gal
# How it was run: as §1
# [24] = target: GalNAc(b1-3)Gal(a1-4)Gal(b1-4)GlcNAc(b1-3)Gal(b1-4)Glc
# How it was run: as §1
# [25] = target: Glc(b1-4)Glc
# How it was run: as §1
# [26] = target: GlcA3S(b1-3)Gal(b1-4)GlcNAc(b1-3)Gal(b1-4)Glc
# How it was run: as §1
# [27] = target: GlcNAc(b1-2)[GlcNAc(b1-4)]Man(a1-3)[GlcNAc(b1-4)][GlcNAc(b1-2)Man(a1-6)]Man(b1-4)GlcNAc(b1-4)GlcNAc
# How it was run: as §1
# [28] = target: GlcNAc(b1-3)Gal(b1-4)Glc
# How it was run: as §1
# [29] = target: GlcNAc(b1-3)Gal(b1-4)GlcNAc(b1-2)Man(a1-3)[GlcNAc(b1-3)Gal(b1-4)GlcNAc(b1-2)Man(a1-6)]Man(b1-4)GlcNAc(b1-4)[Fuc(a1-6)]GlcNAc
# How it was run: as §1
# [30] = target: GlcNAc(b1-3)Gal(b1-4)GlcNAc(b1-3)Gal(b1-4)GlcNAc(b1-2)Man(a1-3)[GlcNAc(b1-3)Gal(b1-4)GlcNAc(b1-3)Gal(b1-4)GlcNAc(b1-2)Man(a1-6)]Man(b1-4)GlcNAc(b1-4)[Fuc(a1-6)]GlcNAc
# How it was run: as §1
# [31] = target: GlcNAc(b1-3)Gal(b1-4)GlcNAc(b1-3)Gal(b1-4)GlcNAc(b1-3)Gal(b1-4)GlcNAc(b1-2)[GlcNAc(b1-3)Gal(b1-4)GlcNAc(b1-3)Gal(b1-4)GlcNAc(b1-3)Gal(b1-4)GlcNAc(b1-6)]Man(a1-6)[GlcNAc(b1-3)Gal(b1-4)GlcNAc(b1-3)Gal(b1-4)GlcNAc(b1-3)Gal(b1-4)GlcNAc(b1-2)Man(a1-3)]Man(b1-4)GlcNAc(b1-4)[Fuc(a1-6)]GlcNAc
# How it was run: as §1
# [32] = target: Man(a1-2)Man(a1-3)Man
# How it was run: as §1
# [33] = target: Man(a1-3)[Man(a1-6)]Man(b1-4)GlcNAc(b1-4)GlcNAc
# How it was run: as §1
# [34] = target: Neu5Ac(a2-3)Gal(b1-3)GlcNAc(b1-3)GalNAc
# How it was run: as §1
# [35] = target: Neu5Ac(a2-3)Gal(b1-3)[Fuc(a1-4)]GlcNAc
# How it was run: as §1
# [36] = target: Neu5Ac(a2-3)Gal(b1-4)GlcNAc(b1-2)Man(a1-3)[Neu5Ac(a2-3)Gal(b1-4)GlcNAc(b1-2)Man(a1-6)]Man(b1-4)GlcNAc(b1-4)[Fuc(a1-6)]GlcNAc
# How it was run: as §1
# [37] = target: Neu5Ac(a2-3)Gal(b1-4)[Fuc(a1-3)]GlcNAc(b1-3)GalNAc
# How it was run: as §1
# [38] = target: Neu5Ac(a2-6)Gal(b1-4)GlcNAc(b1-2)Man
# How it was run: as §1
# [39] = target: Neu5Ac(a2-6)Gal(b1-4)GlcNAc(b1-2)Man(a1-3)[GlcNAc(b1-2)Man(a1-6)]Man(b1-4)GlcNAc(b1-4)GlcNAc
# How it was run: as §1
# [40] = target: Neu5Ac(a2-6)Gal(b1-4)GlcNAc(b1-2)Man(a1-3)[Neu5Ac(a2-6)Gal(b1-4)GlcNAc(b1-2)Man(a1-6)]Man(b1-4)GlcNAc(b1-4)GlcNAc
# How it was run: as §1
# [41] = target: Neu5Ac(a2-6)Gal(b1-4)GlcNAc(b1-2)Man(a1-6)Man(b1-4)GlcNAc(b1-4)GlcNAc
# How it was run: as §1
# [42] = target: Neu5Ac(a2-6)GlcNAc(b1-4)GlcNAc(b1-4)GlcNAc
# How it was run: as §1
# [43] = target: Neu5Ac(a2-8)Neu5Gc(a2-3)Gal(b1-4)GlcNAc
# How it was run: as §1
# [44] = target: Neu5Gc(a2-3)Gal(b1-4)Glc
# How it was run: as §1
# [45] = target: Neu5Gc(a2-6)GalNAc
# How it was run: as §1
# [46] = target: Neu5Gc(a2-8)Neu5Gc(a2-3)Gal(b1-4)GlcNAc(b1-3)Gal(b1-4)GlcNAc
# How it was run: as §1
binder,measurement,setting,value
PX14375D-bvu-513-34-513 (Bacteroides vulgatus) (protein) TEDTFWKDETDFNLALTSCYTPLKNALNGGYYGTRGVMLRIARADEVDFRNDISDVYTVNRFTNSNTNSLTQGMFYQFYNALYRTNSIMQKLEEKKEQFSTDFQNSVKGECLFIRGFYLFQLAKEFKDAPLRLTASQSPSTFPLAKSSQADIWAQAKEDLKTAASLLPITNKIGKPTQGAAYAALGKIYVYEENWQEAINVLEPLTQNPYTYKLVEDFNWNFDDTHENNAESIFELLIEDVGGTDLWGDGENINSTQSNTRPKEYAAAEVGGWYEANPTQQIMDIFWKEKDKDGNFDYRARCSVAWDYEGCTYYQRPFREVFAQDKWKTYWILKYQNWKTQKDEPAPPKSFINERAIRYADVLLMLAEAYMNKGALDTSIGYINQIRRRANLNDYSGPITKEGVFEDLVHQRAIEFFVEGERFYDLRRWGLLEQTLKTCDDTRYKNYQTGKSDNINKFNYFPIPAKELDTNPLCTPSEGW,glycan array binding signal (z-score),[1],0.373
same,glycan array binding signal (z-score),[2],-0.892
same,glycan array binding signal (z-score),[3],1.56
same,glycan array binding signal (z-score),[4],0.425
same,glycan array binding signal (z-score),[5],-0.35
same,glycan array binding signal (z-score),[6],2.03
same,glycan array binding signal (z-score),[7],0.501
same,glycan array binding signal (z-score),[8],1.81
same,glycan array binding signal (z-score),[9],-0.059
same,glycan array binding signal (z-score),[10],-0.366
same,glycan array binding signal (z-score),[11],-0.107
same,glycan array binding signal (z-score),[12],2.96
same,glycan array binding signal (z-score),[13],-0.56
same,glycan array binding signal (z-score),[14],0.851
same,glycan array binding signal (z-score),[15],-0.81
same,glycan array binding signal (z-score),[16],0.081
same,glycan array binding signal (z-score),[17],2.92
same,glycan array binding signal (z-score),[18],0.227
same,glycan array binding signal (z-score),[19],-0.667
same,glycan array binding signal (z-score),[20],0.126
same,glycan array binding signal (z-score),[21],-0.017
same,glycan array binding signal (z-score),[22],1.87
same,glycan array binding signal (z-score),[23],-0.306
same,glycan array binding signal (z-score),[24],0.403
same,glycan array binding signal (z-score),[25],0.371
same,glycan array binding signal (z-score),[26],-0.213
same,glycan array binding signal (z-score),[27],-0.188
same,glycan array binding signal (z-score),[28],-0.384
same,glycan array binding signal (z-score),[29],1.56
same,glycan array binding signal (z-score),[30],1.62
same,glycan array binding signal (z-score),[31],2.65
same,glycan array binding signal (z-score),[32],-1
same,glycan array binding signal (z-score),[33],0.478
same,glycan array binding signal (z-score),[34],-0.439
same,glycan array binding signal (z-score),[35],1.67
same,glycan array binding signal (z-score),[36],-0.211
same,glycan array binding signal (z-score),[37],1.33
same,glycan array binding signal (z-score),[38],-0.379
same,glycan array binding signal (z-score),[39],-0.096
same,glycan array binding signal (z-score),[40],-0.145
same,glycan array binding signal (z-score),[41],0.342
same,glycan array binding signal (z-score),[42],0.337
same,glycan array binding signal (z-score),[43],18.8
same,glycan array binding signal (z-score),[44],-0.166
same,glycan array binding signal (z-score),[45],-0.168
same,glycan array binding signal (z-score),[46],-0.969
